Measured values from PubChem BioAssay (Tox21).
Values joined by “and” are separate entries in the source; they are usually repeats but may differ in a detail not shown here. Equal entries are not always repeated. Results filed as inconclusive are left out. A call without a number means that no potency is given here. More than one record can exist for a structure, and the calls need not agree. Active and inactive are the calls of the source. Unless noted, calls follow the shape of the dose curve; as a rule, active = well fitted curve in the direction sought with a large enough effect in the repeat runs; inconclusive = weak or mixed curves; inactive = no such curve, though single readings can be large; an effect the other way counts as inactive or inconclusive.

How the values were obtained:
[1] = molecular target: Retinoic acid receptor RXR-alpha (Homo sapiens) (UniProt P19793); test: qHTS assay to identify small molecule agonists of the RXR signaling pathway (AID 1159527; calls by dose curve; also: nearly all actives have a fitted effect of over 35% in size)
Retinoic acid receptor RXR-alpha (Homo sapiens), sequence (P19793 whole entry, looked up): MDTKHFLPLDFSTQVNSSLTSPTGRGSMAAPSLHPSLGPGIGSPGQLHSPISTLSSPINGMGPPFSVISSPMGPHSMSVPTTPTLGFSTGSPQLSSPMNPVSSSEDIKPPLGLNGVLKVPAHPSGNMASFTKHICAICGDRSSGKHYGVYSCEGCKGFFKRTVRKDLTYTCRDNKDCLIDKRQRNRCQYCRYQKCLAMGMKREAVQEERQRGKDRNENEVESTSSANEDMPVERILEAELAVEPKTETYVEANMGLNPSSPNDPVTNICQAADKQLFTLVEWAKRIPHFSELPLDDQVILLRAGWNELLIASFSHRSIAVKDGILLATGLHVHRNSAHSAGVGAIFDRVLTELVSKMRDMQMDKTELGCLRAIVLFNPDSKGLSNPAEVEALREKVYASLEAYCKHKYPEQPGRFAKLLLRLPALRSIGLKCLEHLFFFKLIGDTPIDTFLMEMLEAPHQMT
In short: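 Agonist-mode beta-lactamase reporter assay: HEK 293T RXR-alpha-UAS-bla cells treated 16 hr at 37 C with compounds, 9-cis retinoic acid as positive control. LiveBLAzer FRET substrate, 405 nm excitation, 460/530 nm emission.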

[2] = qHTS assay to identify small molecule agonists of the RXR signaling pathway - cell viability counter screen (AID 1159529); also: series mostly up to about 77 µM; nearly all actives have a fitted effect of over 50% in size
In short: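 CellTiter-Glo luminescence gave viability in the wells also read for beta-lactamase. Cells (RXR-alpha-UAS-bla HEK 293T, 2% charcoal-stripped FBS medium) had 5 hr plating, then 16 hr compound exposure at 37 C; tetraoctyl ammonium bromide served as positive control.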

[3] = qHTS assay to identify small molecule antagonists of the retinoid acid receptor (RAR) signaling pathway - cell viability counter screen (AID 1159551); also: nearly all actives have a fitted effect of over 35% in size
In short: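 Cytotoxicity counter screen: ATP content quantified by CellTiter-Glo luminescence in C3RL4 cells treated 6 hr at 37 C with compound and retinol (1 uM final). Cells plated at 1,000/well and cultured overnight before dosing.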

[4] = qHTS assay to identify small molecule antagonists of the retinoic acid receptor (RAR) signaling pathway (AID 1159552; also: nearly all actives have a fitted effect of over 50% in size)
In short: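 Luminescent RARE reporter read-out in C3RL4 cells: 6 hr co-treatment at 37 C of test compounds with retinol at 1 uM final. Cells plated overnight beforehand; luciferase reagent incubated 30 min at room temperature before reading.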

[5] = qHTS assay to identify small molecule agonists of the retinoic acid receptor (RAR) signaling pathway (AID 1159553)
In short: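 Luminescence was measured 30 min after luciferase reagent addition at room temperature. Before that, C3RL4 reporter cells (1,000 per well, plated overnight) were treated with compound for 6 hr at 37 C and 5% CO2.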

[6] = qHTS assay to identify small molecule antagonists of the estrogen related receptor (ERR) signaling pathway from Tox21 library - cell viability counter screen (AID 1224834); also: nearly all actives have a fitted effect of over 30% in size
In short: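 CellTiter-Fluor fluorescence, read after 30 min at 37 C, measures viability of ERR cells. Cells plated at 2,000/well and incubated 6 h before pin-tool compound addition, then exposed 17.5 hours at 37 C.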

[7] = molecular target: Luciferin 4-monooxygenase (Photinus pyralis) (UniProt P08659); test: qHTS assay to identify small molecule inhibitors of firefly luciferase (AID 1224835); also: nearly all actives have a fitted effect of over 25% in size; also: potency is read from the fitted curve at half-maximal effect
Luciferin 4-monooxygenase (Photinus pyralis), sequence (P08659 whole entry, looked up): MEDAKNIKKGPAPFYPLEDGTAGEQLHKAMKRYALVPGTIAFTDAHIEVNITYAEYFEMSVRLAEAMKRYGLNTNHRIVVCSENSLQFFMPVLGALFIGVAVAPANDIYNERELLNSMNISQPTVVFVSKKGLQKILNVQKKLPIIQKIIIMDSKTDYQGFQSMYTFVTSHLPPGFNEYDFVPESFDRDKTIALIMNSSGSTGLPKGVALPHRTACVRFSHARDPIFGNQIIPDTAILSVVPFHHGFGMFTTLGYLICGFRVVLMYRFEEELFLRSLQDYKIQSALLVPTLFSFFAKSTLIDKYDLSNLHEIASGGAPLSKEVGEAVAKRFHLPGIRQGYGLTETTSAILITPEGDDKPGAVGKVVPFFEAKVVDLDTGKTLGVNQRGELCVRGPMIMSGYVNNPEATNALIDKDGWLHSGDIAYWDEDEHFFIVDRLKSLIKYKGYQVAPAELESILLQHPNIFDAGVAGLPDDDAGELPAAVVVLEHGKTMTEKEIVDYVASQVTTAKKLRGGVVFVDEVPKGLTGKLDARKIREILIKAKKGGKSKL
In short: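 Quantitative HTS format; KM concentrations of both substrates. Purified P. pyralis FLuc activity quantified from luminescence images.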

[8] = qHTS assay to identify small molecule agonists of the constitutive androstane receptor (CAR) signaling pathway - cell viability counter screen (AID 1224836); also: series mostly up to about 92 µM; nearly all actives have a fitted effect of over 45% in size
In short: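 Cell viability multiplexed with the CAR agonist screen: CellTiter-Fluor fluorescence after 23 hr at 37 C. HepG2-CYP2B6-hCAR cells got compounds at 15 concentrations with PK11195 at 0.75 uM final.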

[9] = qHTS assay to identify small molecule antagonists of the constitutive androstane receptor (CAR) signaling pathway - cell viability counter screen (AID 1224837); also: series mostly up to about 92 µM; nearly all actives have a fitted effect of over 45% in size
In short: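 Cytotoxicity counter-screen: CellTiter-Fluor fluorescence after 23 h compound exposure (15-point qHTS) in double-stable HepG2-CYP2B6-hCAR cells, with 50 nM CITCO added.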

[10] = molecular target: Nuclear receptor subfamily 1 group I member 3 (Homo sapiens) (UniProt Q14994); test: qHTS assay to identify small molecule agonists of the constitutive androstane receptor (CAR) signaling pathway (AID 1224839);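 also: HepG2 cells stably carrying human CAR and a CYP2B6 luciferase reporter; series mostly up to about 92 µM; nearly all actives have a fitted effect of over 15% in size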
Nuclear receptor subfamily 1 group I member 3 (Homo sapiens), sequence (Q14994 whole entry, looked up): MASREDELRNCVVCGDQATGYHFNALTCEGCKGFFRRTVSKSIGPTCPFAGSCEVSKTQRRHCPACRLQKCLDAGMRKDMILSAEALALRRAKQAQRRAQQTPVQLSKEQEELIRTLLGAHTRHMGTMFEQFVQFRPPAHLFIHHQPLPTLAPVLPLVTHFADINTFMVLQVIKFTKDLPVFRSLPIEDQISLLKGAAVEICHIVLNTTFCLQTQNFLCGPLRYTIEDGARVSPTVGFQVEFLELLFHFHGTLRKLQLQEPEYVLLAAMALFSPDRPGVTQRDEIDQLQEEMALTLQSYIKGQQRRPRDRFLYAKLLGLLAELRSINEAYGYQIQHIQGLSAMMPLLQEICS
In short: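 Luminescent ONE-Glo read-out after 24 hr, 37 C exposure of double-stable HepG2-CYP2B6-hCAR reporter cells to a 15-point compound series, in the presence of 0.75 uM PK11195 (final).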

[11] = qHTS assay to identify small molecule antagonists of the estrogen related receptor signaling pathway with the pleiotropic PPARgamma coactivator (PGC) from Tox21 10K library - cell viability counter screen (AID 1224840; active = well fitted cell-killing curve with a large enough effect in the repeat runs, not every such curve was filed as active; also: nearly all actives have a fitted effect of over 40% in size)
In short: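 Counter-screen for cytotoxicity: after 17.5 h compound exposure at 37 C, CellTiter-Fluor reagent added to PGC/ERR cells for 30 min and fluorescence read. Cells were seeded at 2,000 per well 6 h before dosing.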

[12] = molecular target: Thyrotropin receptor (Homo sapiens) (UniProt P16473); test: qHTS assay to identify small molecule agonists of the thyroid stimulating hormone receptor (TSHR) signaling pathway (AID 1224843; calls by dose curve; also: nearly all actives have a fitted effect of over 45% in size; also: potency is read from the fitted curve at half-maximal effect)
Thyrotropin receptor (Homo sapiens), sequence (P16473 whole entry, looked up): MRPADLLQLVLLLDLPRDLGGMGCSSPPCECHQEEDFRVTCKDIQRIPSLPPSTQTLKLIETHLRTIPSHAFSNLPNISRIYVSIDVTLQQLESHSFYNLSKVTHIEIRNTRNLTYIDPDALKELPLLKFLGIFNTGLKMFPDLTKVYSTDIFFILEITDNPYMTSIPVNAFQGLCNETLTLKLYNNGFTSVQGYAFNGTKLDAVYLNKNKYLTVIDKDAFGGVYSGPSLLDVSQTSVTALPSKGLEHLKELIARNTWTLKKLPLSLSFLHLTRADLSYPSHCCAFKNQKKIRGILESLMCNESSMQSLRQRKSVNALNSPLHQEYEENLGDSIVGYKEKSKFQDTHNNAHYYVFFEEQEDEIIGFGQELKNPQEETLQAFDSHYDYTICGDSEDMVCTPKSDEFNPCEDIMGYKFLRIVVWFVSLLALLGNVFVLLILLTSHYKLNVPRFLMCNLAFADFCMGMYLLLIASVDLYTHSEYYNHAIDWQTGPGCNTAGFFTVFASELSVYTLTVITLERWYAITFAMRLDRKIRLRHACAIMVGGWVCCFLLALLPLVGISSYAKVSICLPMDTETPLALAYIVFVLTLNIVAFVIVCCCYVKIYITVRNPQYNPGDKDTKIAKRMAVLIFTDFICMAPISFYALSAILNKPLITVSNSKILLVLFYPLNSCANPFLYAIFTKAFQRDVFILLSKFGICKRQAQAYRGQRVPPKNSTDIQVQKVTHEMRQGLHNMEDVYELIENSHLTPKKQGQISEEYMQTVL
In short: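 Compounds are titrated over 15 concentrations, in triplicate, onto TSHR-HEK293 cells seeded at 800/well. Plates sit 30 min at room temperature before cAMP-d2 and anti-cAMP cryptate are added; signal is read after a further hour.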

[13] = qHTS assay to identify small molecule agonists of the hypoxia (HIF-1) signaling pathway - cell viability counter screen (AID 1224844; calls by dose curve; also: nearly all actives have a fitted effect of over 50% in size)
In short: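 Cytotoxicity measured by CellTiter-Glo ATP luminescence in the wells also read for beta-lactamase signal. Cells were HRE-bla ME-180 (2,000/well, 0.5% dialyzed FBS), exposed to compounds for 17 h at 37C.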

[14] = qHTS assay to identify small molecule agonists of H2AX (AID 1224845; active = well fitted activation curve with a large enough effect in the signal ratio in the repeat runs, not every such curve was filed as active; the % refers to the signal ratio)
In short: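 Wild-type CHO-K1 cells plated overnight, then exposed 3 hr at 37C to compounds at 15 concentrations (0.76% DMSO). Lysed, then HTRF anti-pH2AX(S139)-cryptate/anti-H2AX-d2 detection after 24 hr at room temperature; emissions 665 and 620 nm.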

[15] = qHTS assay to identify small molecule agonists of the hypoxia (HIF-1) signaling pathway (AID 1224846; active = well fitted activation curve with a large enough effect in the signal ratio in the repeat runs, not every such curve was filed as active; the % refers to the signal ratio)
In short: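 Compounds added to ME-180 cells carrying hypoxia-response-element beta-lactamase reporter (0.5% dialyzed FBS, 5 h preplating), 17 h at 37C; agonist activity detected by CCF4-AM B/G FRET read-out.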

[16] = qHTS assay to identify small molecule antagonists of the estrogen related receptor (ERR) signaling pathway - cell viability counter screen (AID 1224818);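 also: series mostly up to about 46 µM; viability measured after 17.5 h of compound exposure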
In short: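 Cytotoxicity counter screen: fluorescence from CellTiter-Fluor, added after 17.5 h compound exposure at 37 C and read 30 min later. ERR cell line seeded at 2,000 cells/well, preincubated 6 h before dosing.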

[17] = qHTS assay to identify small molecule antagonists of the estrogen related receptor signaling pathway with the pleiotropic PPARgamma coactivator (PGC) cell viability counter screen (AID 1224822; also: series mostly up to about 46 µM)
In short: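 Viability counter-screen read by fluorescence intensity after 30 min with CellTiter-Fluor at 37 C; PGC/ERR reporter cells were exposed to compounds for 17.5 h at 37 C following a 6 h preincubation.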

[18] = molecular target: Nuclear receptor subfamily 1 group I member 3 (Homo sapiens) (UniProt Q14994); test: qHTS assay to identify small molecule antagonists of the constitutive androstane receptor (CAR) signaling pathway (AID 1224838);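 also: HepG2 cells stably expressing hCAR with CYP2B6 luciferase reporter stimulated by CITCO; nearly all actives have a fitted effect of over 40% in size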
In short: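 Antagonism measured as luciferase signal (ONE-Glo, 30 min, room temperature) in CAR-stimulated cells: HepG2-CYP2B6-hCAR double-stable line exposed 24 hr at 37 C to compound in a 15-point series plus 50 nM CITCO.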

[19] = qHTS assay to identify small molecule antagonists of the estrogen related receptor signaling pathway with the pleiotropic PPARgamma coactivator (PGC) from Tox21 10K library (AID 1224841; call rule not given here; also: series mostly up to about 92 µM; actives are mostly falling curves and most rising ones were filed inactive; nearly all actives have a fitted effect of over 50% in size)
In short: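 Luminescence (One-Glo, 30 min at room temperature) after 18 h compound treatment at 37 C of PGC/ERR reporter cells plated at 2,000 cells/well and settled 6 h beforehand.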

[20] = qHTS assay to identify small molecule agonists of the estrogen related receptor signaling pathway with the pleiotropic PPARgamma coactivator (PGC) from Tox21 10K library (AID 1224842); also: nearly all actives have a fitted effect of over 15% in size
In short: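 PGC/ERR reporter cells (NTP line) were seeded 2,000 per well, rested 6 h at 37 C/5% CO2, then pin-dosed with compounds in DMSO for 18 h at 37 C; luciferase read by One-Glo luminescence after 30 min at room temperature.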

SMILES	Potency [1]	Potency [2]	outcome [3]	Potency [4]	Potency [5]	Potency [6]	Potency [7]	Potency [8]	Potency [9]	Potency [10]	Potency [11]	Potency [12]	Potency [13]	Potency [14]	outcome [15]	outcome [16]	outcome [17]	Potency [18]	Potency [19]	outcome [20]
C=C(C)C(=O)OCCOCCOCCOC(=O)C(=C)C	inactive	inactive	inactive	inactive	inactive	inactive	inactive	inactive	inactive	inactive	inactive	inactive	inactive	inactive	inactive					
C#CCN(C)Cc1ccccc1	inactive	inactive	inactive	inactive	inactive	inactive	inactive	inactive	inactive	inactive		inactive	inactive	inactive		inactive	inactive			
CCCCCCCCCCCCS	inactive	inactive	inactive	inactive		inactive	inactive	inactive	inactive	inactive	inactive	inactive	inactive	inactive	inactive			inactive		
CC(=O)CC(=O)Nc1ccccc1	inactive	inactive	inactive	inactive	inactive	inactive	inactive	inactive	inactive		inactive	19.3 µM (active) and inactive	inactive	inactive	inactive					
CCCCOC(=O)COc1ccc(Cl)cc1Cl	inactive	inactive	inactive	inactive		inactive	9.05 µM (active) and 10 µM (active)	inactive	inactive	inactive			inactive	inactive	inactive			inactive		
O=C(O)c1ccccc1C(c1ccc(O)cc1)c1ccc(O)cc1	inactive	inactive	inactive	inactive	inactive	inactive	inactive	inactive	inactive	inactive	inactive	inactive	inactive	inactive	inactive				inactive	inactive
CC(=O)Nc1ccccc1	inactive	inactive	inactive	inactive		inactive	inactive	inactive	inactive	inactive		inactive	inactive	inactive	inactive			inactive		
CC(=O)Nc1cccc(O)c1	inactive	inactive	inactive	inactive	inactive	inactive	inactive	inactive	inactive	inactive	inactive	inactive	inactive	inactive	inactive			inactive		
CCCCC(CC)COC(=O)CS (stereo not given)	inactive	inactive	inactive	inactive	inactive	inactive	inactive	inactive	inactive		inactive	inactive	inactive	inactive	inactive				inactive	inactive
Fc1ccc(Br)cc1	inactive	inactive	inactive	inactive		inactive	inactive	inactive	inactive	inactive	inactive	30.9 µM (active) and inactive	inactive	inactive	inactive			inactive	inactive	inactive
CN(C)CCC(c1ccccc1)c1ccccn1 (stereo not given)	inactive	inactive	inactive	inactive		inactive	inactive	inactive	inactive	inactive	inactive	inactive	inactive	inactive		inactive	inactive			
O=C1CCC(N2C(=O)c3ccccc3C2=O)C(=O)N1 (stereo not given)	inactive	inactive	inactive	inactive	inactive	inactive	inactive	inactive	inactive	inactive	inactive	inactive	inactive	inactive		inactive	inactive	inactive		
OCC(CO)(CBr)CBr	inactive	inactive	inactive	inactive	inactive	inactive	inactive	inactive	inactive	inactive	inactive	inactive	inactive	inactive	inactive				inactive	inactive
N[C@@H](Cc1cc(I)c(Oc2cc(I)c(O)c(I)c2)c(I)c1)C(=O)O	inactive	inactive	inactive	inactive	inactive	inactive	inactive	inactive	inactive	inactive	inactive	inactive	inactive	inactive	inactive			inactive	inactive	inactive
c1ccc2c(c1)ccc1ccccc12	inactive	inactive	inactive	inactive		inactive	34.6 µM (active) and 56.4 µM (active)	inactive	inactive	inactive	inactive		inactive	inactive	inactive				inactive	inactive
CCOC(=O)NNc1nncc2ccccc12	inactive	inactive	inactive	inactive	inactive	inactive	inactive	inactive	inactive	inactive	inactive	inactive	inactive	inactive	inactive			inactive		
CCCCCC1=CCCC1=O	inactive	inactive	inactive	inactive	inactive	inactive	inactive	inactive	inactive	inactive	inactive	inactive	inactive	inactive	inactive					
